In the library only some 6.2% were active in any assay of this set; here they are far more common.
KB-V1 cytotox: kills drug-selected multidrug resistant KB-V1 cells. KB-V1 MDR cells viability, CellTiter-Glo, 72 h. Potency, µM (titrated, usually from 46.1 µM), actives largely listed as cytotoxic. 3.4% of 400,000 active; also: % is scaled to controls: 0 for no effect and ±100 for the full control effect; nearly all actives have a fitted effect of over 60% in size
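KB-V1, DMEM (no phenol red) + 10% FBS; cpd pin-transferred, titration series; 72 h, 37 degrees C; CellTiter-Glo, luminescence. Data normalized, curve-fit.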
KB-3-1 tox: kills parental KB-3-1 adenocarcinoma cells; KB-3-1 viability, CellTiter-Glo ATP luminescence, 72 h; Potency, µM (highest dose often 46.1 µM), most hits filed as cytotoxic; 1.4% of 400,000 active; also: % is scaled to controls: 0 for no effect and ±100 for the full control effect; nearly all actives have a fitted effect of over 60% in size
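Parental KB-3-1 viability, qHTS format: 72 h compound exposure, 37 °C; CellTiter-Glo; media-only wells and DMSO plates as controls; concentration-effect fits on corrected data.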
HT1080 IDH1KD tx: toxicity to HT-1080 IDH1 knockdown cells (counter line) | HT-1080 IDH1 knockdown viability, ATP luminescence, 48 h | 2% of 360,000 active | Potency, µM (series often up to 46.1 µM), for the others: top-dose activity, negative = toxicity, usual class: cytotoxic;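 also: 0% = DMSO wells and -100% = cell-free medium wells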
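HT-1080-IDH1KD cells (IDH1 knocked down), 750/well in RPMI with 5% FBS, treated with compound 48 h at 37 degrees C. Viability by CellTiter-Glo luminescence, normalised to DMSO and no-cell wells; concentration-response curves classed.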
S2 tox: cell viability loss in ATXN counter-screen; S2 cells (HEK-293 line with an ATXN2-luciferase reporter) viability, CellTiter-Fluor protease fluorescence, 24 h; Potency, µM (doses to about 56.7 µM), most hits filed as cytotoxic; AID 651635; 0.49% of 400,000 active; also: nearly all actives have a fitted effect of over 40% in size
HT1080-NT tox: kills 2HG-producing HT-1080-NT fibrosarcoma cells | HT-1080-NT fibrosarcoma viability, CellTiter-Glo ATP luminescence, 48 h | Potency, µM (titrated, usually from 46.1 µM), for inactives: at the highest dose activity, negative = less viability, usual class: cytotoxic | 1.6% of 360,000 active | AID 686970;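 also: NT is the 2HG producing partner of a matched IDH1 knockdown line; 0% = DMSO-treated cells and -100% = media-only wells without cells; nearly all actives have a fitted effect of over 55% in size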
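Luminescent CellTiter-Glo readout after 48 hours of compound exposure at 37 degrees C defined viability of HT-1080-NT cells. Activity was normalized to DMSO wells and cell-free media wells; concentration-response curves were fitted and assigned curve classes.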
ATXN2 expr inh: reduces ATXN2 reporter expression in HEK-293 cells. 0.72% of 360,000 active. AID 1745845. HEK-293 ATXN2-luciferase reporter, luminescence, 24 h. Potency, µM (highest dose often 57 µM), for inactives: at the highest dose activity change, negative = inhibition, hits mostly inhibitors; also: % is scaled to controls: 0 for no effect and ±100 for the full control effect; nearly all actives have a fitted effect of over 55% in size
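qHTS (up to 57 uM final) was run with 24 h compound exposure of reporter cells at 37 °C. Each well was multiplexed: SteadyGlo luminescence measured ATXN2-luciferase expression after a fluorogenic Gly-Phe-AFC viability readout (25 uM final).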
Numbers without * were called inactive; i = inactive; ? = inconclusive; . = not tested or not shown; [ ] = another dose, or the depositor's remark. Calls follow the shape of the dose curve; as a rule, active = well fitted curve in the direction sought with a large enough effect; inconclusive = small, poorly fitted or top-dose-only effect, or another doubt; inactive = no such curve, though single readings can be large; an effect the other way counts as inactive or inconclusive. Potency is read from the fitted curve at half-maximal effect.

SMILES | KB-V1 cytotox | KB-3-1 tox | HT1080 IDH1KD tx | S2 tox | HT1080-NT tox | ATXN2 expr inh
Cc1c(CN(C)C(=O)c2cc(-c3ccccc3)nc3ccc(Br)cc23)cnn1C | i | i | . | ? | . | 22µM*
CCCCOc1ccc2c(c1)/C(=C(\C(Cl)=C(Cl)Cl)[N+](=O)[O-])N2 | 21µM* | ? | -2% | i | 9% | 5%
COc1cc2c(cc1OC)C(c1ccccc1)N(C(=O)CCl)CC2 (stereo not given) | 9.2µM* | 4.1µM* | ? | . | ? | 28µM*
CCOc1ccc2nc3cc(NCc4ccc(OC)cc4)ccc3c(N)c2c1 | i | ? | ? | i | ? | .
CCn1c(-c2cccc(OC)c2)nc2cc(NC(C)=O)cc(C(=O)N3CCCC(C(C)=O)C3)c21 (stereo not given) | . | . | . | i | . | .
COc1ccc(C(=O)C[n+]2ccc3c(c2)nc(-c2ccc(OC)cc2OC)n3C)cc1 | i | 15µM* | ? | i | -14% | -11%
CCC(c1nnnn1Cc1ccccc1)N1CCN(c2ccccc2)CC1 (stereo not given) | 23µM* | i | 8% | i | -1% | -18%
CC(C)N(C(=O)[C@H]1C[C@H](CC(=O)NCCCN(C)C)C(=O)N2CCc3c([nH]c4cc(-c5ccco5)ccc34)[C@]12C)C(C)C | i | i | ? | 32µM* | ? | ?
COCCCNC(=O)c1cccc2c(-c3ccc(OC)cc3C)coc12 | ? | ? | ? | ? | ? | 0%
CC(Sc1nccn1C)C(=O)Nc1ccccc1C#N (stereo not given) | i | i | . | i | . | 1%
CN(C)C(=O)c1ccc(N=Nc2c(O)c3ccccc3[nH]c2=O)cc1 | ? | i | 6.5µM* | ? | 5.8µM* | -34%
CCc1nnc(NC(=O)CSc2ncnc3scc(-c4ccc(C)cc4)c23)s1 | 6.5µM* | i | 4% | ? | 5% | -9%
O=C(OCC(=O)N1CCOCC1)C(c1ccccc1)c1ccccc1 | 21µM* | i | 4% | i | 5% | -1%
CCC1=NN(C(=O)c2ccc(C)cc2)C(O)(c2ccc(Br)cc2)C1 (stereo not given) | 21µM* | i | -26% | i | -19% | -6%
OC1CCCN(CC(O)COc2ccc(-c3ccccc3)cc2)C1 (stereo not given) | ? | i | ? | i | ? | -31%
Cc1cc(N2CCN(c3nc(-c4ccc([N+](=O)[O-])cc4)cs3)CC2)c2ccccc2n1 | ? | i | ? | i | 18µM* | -35%
Cc1ccc(-c2cc(C(F)F)n3ncc(C(=O)Nc4c(C)nn(Cc5ccccc5Cl)c4C)c3n2)cc1 | ? | 16µM* | 9% | ? | -27% | ?
Cc1cccc2c(N3CCCC3)nc(CNS(=O)(=O)c3ccc4ccccc4c3)nc12 | . | . | . | i | . | .
COc1ccc(-c2cc(-c3ccc(OC)c(OC)c3)n[nH]2)c(O)c1 | 2.6µM* | ? | ? | i | -5% | 127%
COc1ccc(NC2=C(Cl)C(=O)N(CCc3ccccc3)C2=O)cc1 | i | i | -7% | i | -1% | 27%
Cc1ccc(N2CC(C(=O)Nc3ccccc3C(=O)NC3CCCCC3)CC2=O)cc1 (stereo not given) | 3.7µM* | i | 0% | i | 6% | 3%
COc1ccc(C(=O)Nc2ccccc2C(N)=O)cc1 | i | ? | -16% | i | -3% | 69%
Cc1ccc(N(CC(=O)NCCc2ccc(Cl)cc2)S(=O)(=O)N(C)C)cc1 | i | i | . | i | . | -23%
Nc1c(C(=O)c2ccccc2)sc2c1c(=O)[nH]c(=O)n2-c1ccccc1 | 15µM* | i | -18% | i | -12% | -4%
O=C(NC[C@@H]1CCCN2CCCC[C@H]12)c1cnn(-c2nccc(-c3ccco3)n2)c1C1CC1 | . | . | . | i | . | .
SMILES | KB-V1 cytotox | KB-3-1 tox | HT1080 IDH1KD tx | S2 tox | HT1080-NT tox | ATXN2 expr inh
Cc1ccc(N2CCN(c3ccc(NCc4nc5ccccc5n4C)cc3)CC2)cc1 | 4.6µM* | i | -5% | ? | 0% | -16%
CSCCC(c1nc2ccccc2[nH]1)n1c(C)nc2ccccc21 (stereo not given) | i | i | -8% | ? | 2% | 9%
Cc1ccc2c(c1)nnn2C1CCN(S(=O)(=O)c2cccc(S(=O)(=O)N(C)C)c2)CC1 | i | i | -18% | i | -21% | -37%
O=C(Cn1cnnn1)N[C@@H]1C(=O)N2C(C(=O)O)=C(CSc3nncs3)CS[C@H]12 | . | . | . | i | . | .
CCCCCCCCn1c(N2CCN(c3cccc(Cl)c3)CC2)nc2c1c(=O)[nH]c(=O)n2C | 13µM* | i | 0% | i | -4% | -10%
COc1ccccc1CNC(=O)c1cc2ccc3ccc(C)[nH]c3c2n1 | ? | i | . | i | . | ?
C=C1C(=O)C=C[C@]2(C)C[C@@H]3OC(=O)[C@](C)(O)[C@H]3C[C@@H]12 | ? | ? | ? | ? | ? | 10µM*
CCc1cc2c(=O)n(Cc3ccco3)c(SCC(=O)NCC3CCCO3)nc2s1 (stereo not given) | 2.6µM* | ? | -7% | i | -30% | -21%
CCCn1c(CNC(=O)c2ccccc2)nc2ccccc21 | 23µM* | i | 10% | i | 11% | 7%
CC1(C)CC(N=Cc2c(O)n(Cc3ccc4c(c3)OCO4)c(=O)c3ccccc23)CC(C)(C)N1 | i | i | 7.3µM* | . | 18µM* | ?
CN(C)c1ncnc2c1ncn2C1OC(CO)C(O)C1O (stereo not given) | ? | 8.2µM* | 13µM* | ? | 13µM* | 59%
COc1ccc(S(=O)(=O)N(CC(=O)NC(C)c2ccccc2)c2ccc(C)cc2)cc1OC (stereo not given) | ? | i | . | 22µM* | . | ?
Cc1cc2oc(C(=O)N(Cc3ccccc3F)C3CCS(=O)(=O)C3)c(C)c2cc1Cl (stereo not given) | i | i | . | . | . | .
Cc1nn(-c2ccccc2)c(-n2cccc2)c1C(=O)NCCCN1CCN(c2ccccc2F)CC1 | i | i | . | i | . | -21%
Cc1cccc(NNC(=O)C(=O)NNc2cccc(C)c2)c1 | i | ? | 5.2µM* | i | ? | .
CCN(CC)c1ccc(-c2nnc(SCC(=O)NCc3ccco3)n2CC)cc1 | i | i | . | . | . | .
COc1cc2nc(C3CCC3)n(NC(=O)COc3ccccc3)c(=O)c2cc1OC | ? | i | 1% | i | 7.1µM* | -10%
CCOC(=O)Cn1c(=O)oc2cc(S(=O)(=O)N3CCN(c4cccc(Cl)c4)CC3)ccc21 | i | i | . | i | . | -9%
COc1ccc(-c2cc(C3CCN(Cc4ccc([N+](=O)[O-])cc4)CC3)[nH]n2)cc1 | i | i | ? | i | -12% | -32%[11.3 µM]
COc1ccc(NC(=O)c2cnc(SC)nc2)cc1 | ? | 16µM* | ? | i | ? | .
Nc1ccc(Cc2ccc(C=O)cc2)cc1 | i | i | . | . | . | .
CC(C)C(c1nnnn1C1CCCCC1)N1CCc2ccccc21 (stereo not given) | i | i | -21% | i | -6% | -1%

Bioassay records from PubChem BioAssay.
